Results from article PMC4336329 (PLoS ONE, 2015).
Hit rate of the full screen: of about 310,000 compounds, about 14,000 (4.5%) showed an effect of 50% or more. Effects have a minus sign here. For the sample, strong results were picked, then their nearest neighbours and some compounds at random.

Each molecule was assayed against human ether-à-go-go-related gene (hERG) potassium channel (human, UniProt Q12809) (assay: primary screen, population patch clamp on CHO cells stably expressing hERG; higher = less effect of the substance).
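Further: peak tail current of the secondary pulse compared with the same well before compound.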

human ether-à-go-go-related gene (hERG) potassium channel, sequence (Q12809 whole entry, looked up): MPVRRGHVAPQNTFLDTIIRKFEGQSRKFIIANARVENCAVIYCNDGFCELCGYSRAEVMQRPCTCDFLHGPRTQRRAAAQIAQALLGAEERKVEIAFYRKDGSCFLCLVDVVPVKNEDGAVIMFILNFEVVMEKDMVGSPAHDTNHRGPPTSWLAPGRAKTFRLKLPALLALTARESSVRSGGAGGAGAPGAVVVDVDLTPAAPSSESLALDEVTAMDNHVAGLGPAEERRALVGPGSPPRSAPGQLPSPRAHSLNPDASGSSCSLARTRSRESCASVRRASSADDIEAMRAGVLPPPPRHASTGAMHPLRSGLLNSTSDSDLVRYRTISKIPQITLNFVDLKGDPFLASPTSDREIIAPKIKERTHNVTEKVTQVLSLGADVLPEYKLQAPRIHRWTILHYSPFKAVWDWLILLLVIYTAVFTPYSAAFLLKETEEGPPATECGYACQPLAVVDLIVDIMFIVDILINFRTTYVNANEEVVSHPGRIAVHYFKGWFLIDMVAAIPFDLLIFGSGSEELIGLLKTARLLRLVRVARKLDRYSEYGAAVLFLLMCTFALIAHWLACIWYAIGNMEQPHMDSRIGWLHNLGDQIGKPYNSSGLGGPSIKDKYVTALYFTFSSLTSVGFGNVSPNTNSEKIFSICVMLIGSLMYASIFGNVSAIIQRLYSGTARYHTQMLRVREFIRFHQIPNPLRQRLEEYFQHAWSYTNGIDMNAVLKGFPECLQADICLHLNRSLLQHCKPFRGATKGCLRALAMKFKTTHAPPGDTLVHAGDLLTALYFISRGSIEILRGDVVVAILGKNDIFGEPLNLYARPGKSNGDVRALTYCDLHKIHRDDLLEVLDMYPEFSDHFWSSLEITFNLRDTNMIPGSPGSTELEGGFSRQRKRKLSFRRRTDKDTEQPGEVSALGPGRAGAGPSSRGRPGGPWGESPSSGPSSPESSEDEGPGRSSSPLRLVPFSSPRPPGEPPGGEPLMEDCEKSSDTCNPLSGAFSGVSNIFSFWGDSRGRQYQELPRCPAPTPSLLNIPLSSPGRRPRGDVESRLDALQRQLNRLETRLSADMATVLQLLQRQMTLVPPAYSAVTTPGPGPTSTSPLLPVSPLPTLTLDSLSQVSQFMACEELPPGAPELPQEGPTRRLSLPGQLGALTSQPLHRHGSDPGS

SMILES	hERG current change (%, negative = inhibition) at 10uM [%]
CC(C)(C)NCC(O)(c1ccc(Cl)cc1)c1ccc(Cl)cc1	-13.8
COc1ccc(C(=O)Nc2cc(C)c3c(=O)oc4ccccc4c3n2)cc1	7.49
CCCCCC(=O)Nc1ccccc1N1CCN(c2ccccc2)CC1	-0.752
CC1(C)CC(=O)C=C(Nc2ccc3c(c2)CCC3)C1	-2.73
CN1CCN(C(=O)/C(=C/c2ccc(F)cc2)NC(=O)c2ccccc2)CC1	-77.8
Cc1ccc(N/C(N)=N/c2nc(C(F)(F)F)cc(C(F)(F)F)n2)cc1	18.9
CC(C)(CN1CCCC1)NS(=O)(=O)c1ccccc1.Cl	24.7
CCOC(=O)N1CCc2c(sc(NC(=O)CN3CCOCC3)c2C(=O)Nc2ccccc2)C1	-68.8
CCN(CC)CCCNC(=O)c1cc2c(-c3ccc(Cl)cc3)nn(C)c2s1	-59.9
Cc1occc1C(=O)NNS(=O)(=O)c1ccc([N+](=O)[O-])cc1	10.5
O=C(Nn1c(-c2ccc(Br)cc2)nc2ccccc2c1=O)c1ccc([N+](=O)[O-])cc1	-66.6
O=C(NCCCc1ccccc1)C1CCN(c2nnc(-n3cccc3)s2)CC1	-27
Cc1cccc(-n2c(SCC(=O)Nc3ccc4c(c3)OCO4)nnc2-c2ccoc2C)c1	-0.162
Cn1c(N)c(N=Nc2ccc(S(N)(=O)=O)cc2)c(=O)n(C)c1=O	27.6
Cc1nc2ccc(S(=O)(=O)NCC(=O)N3CCN(c4ccccc4)CC3)cc2s1	-1.33
CCOC(=O)C1(Cc2ccccc2C(F)(F)F)CCN(C2CCN(C(C)C)CC2)CC1	-36.6
CCCc1nnc(NC(=O)CCC(=O)N2CCN(C3c4ccccc4-c4ccccc43)CC2)s1	-3.76
c1cncc(-c2cn(C[C@H]3CC[C@@H]([C@@H]4CC[C@H](Cn5cc(-c6cccnc6)nn5)O4)O3)nn2)c1	-58.5
O=C(c1ccc(CSCc2ccccc2F)o1)N1CCN(c2ccc(N3CCOCC3)nn2)CC1	-66.7
COC(=O)CCSc1cc([N+](=O)[O-])cc2c1c(C1OCCS1)nn2-c1ccccc1 (centres unmarked)	3.61
Cc1cc2cc3c(cc2nc1SCC(=O)N1CCOCC1)OCO3	2.58
COc1ccc(N(CC(=O)Nc2ccccc2F)S(=O)(=O)c2ccc(OC)c(OC)c2)cc1	-24.2

SMILES	hERG current change (%, negative = inhibition) at 10uM [%]
CCN1CCN(c2ccc(S(=O)(=O)N3CCCCC3)cc2NC(=O)c2ccc(C)o2)CC1	-75.7
CC1(CCC#N)N=C(SCCC#N)N(c2ccccc2)C1=O (centres unmarked)	2.7
CC1(C)C2CCC1(C)C(OC(=O)C[n+]1ccccc1N)C2.[Br-] (centres unmarked)	-35.3
O=C(CN1CCN(c2ccccc2)CC1)Nc1ccc2c(c1)OCCO2	5.46
NC(=S)N=Nc1c(O)n(CC(=O)Nc2ccccc2)c2ccccc12	16.4
CN1CCN(Cc2cc(Cl)c3cccnc3c2OC(=O)c2cccs2)CC1	-53.3
CC(=O)Nc1ccc(CN2CCCC(CO)(Cc3cccc(Cl)c3)C2)cc1 (centres unmarked)	-39.2
Cc1cc(NC(=O)c2cccnc2)ccc1NC(=O)c1cc2ccccc2o1	11.1
O=C(c1ccccc1)N1CCC(c2nc3c(nnn3Cc3ccco3)c(=O)[nH]2)CC1	-32.2
CCc1ccc(N2CC(C(=O)OCC(=O)Nc3ccc([N+](=O)[O-])cc3)CC2=O)cc1 (centres unmarked)	-36.9
Cc1c(C)c2ccc(OCC(=O)N3CCN(c4ccc(F)cc4)CC3)c(C)c2oc1=O	2.26
CS(=O)(=O)N(CC(=O)N1CCN(c2cccc(Cl)c2)CC1)c1cccc(F)c1	-33.8
COc1cccc(N2CCN(C(=O)c3ccc(-c4ccccc4)cc3)CC2)c1	-49.5
COc1ccc(N2CCN(C(=O)COC(=O)Cc3ccc(F)cc3)CC2)cc1	-20
Cc1ccc(S(=O)(=O)N2CCN(C(=O)CCC(=O)NC3CCCc4ccccc43)CC2)cc1 (centres unmarked)	-17.3
CCOC(=O)CC(NC(=O)Cc1cccs1)c1ccccc1Cl (centres unmarked)	5.29
Cc1cccc(C(=O)NCC(=O)NC(C)CCc2ccccc2)c1 (centres unmarked)	-0.165
COc1cc(CCN)ccc1O.Cl	15.1
O=c1oc2cc(S(=O)(=O)NCCCO)ccc2c2ccc(S(=O)(=O)NCCCO)cc12	16.1
COc1ccccc1C(=O)Nc1ccccc1C(=O)NC1CCCCC1	-1.19
Cc1ccc(SCCN2CCN(Cc3ccccc3)CC2)cc1.O=C(O)C(=O)O	-37
Cc1nc(N2CCN(C(=O)c3ccco3)CC2)c2c3c(sc2n1)CC(C)CC3 (centres unmarked)	-63.9
